Screens (PubChem BioAssay)
A selection: hits, their analogues and other compounds. The true share with any hit is near 17%.
TDP1 cell noCPT – qHTS for Inhibitors of human tyrosyl-DNA phosphodiesterase 1 (TDP1): qHTS in cells in absence of CPT; DT40 Tdp1-/- hTDP1 cells, no CPT, ATP luminescence, 48 h; Potency, µM (series often up to 46.2 µM), for inactives: top-dose activity change, negative = growth inhibition, usual class: inhibitors; actives 15% (n = 420,000); AID 686978, 2013; note: % is set by controls: 0 for no effect and ±100 for the full control effect; nearly all actives have a fitted effect of over 55% in size
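Luminescent ATP content (CellTiter-Glo) served as the growth readout. Knockout chicken DT40 cells expressing human TDP1 were exposed to compounds without camptothecin for a minimum 48 hr at 37 °C.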
TDP1 block – TDP1 (human) enzyme inhibition | Q9NUW8 | recombinant TDP1, AlphaScreen DNA substrate cleavage | Potency, µM (highest dose often 130 µM), inactives show at the top dose activity change, negative = inhibition, hits mostly inhibitors | actives 0.28% (n = 350,000) | AID 485290; note: % is set by controls: 0 for no effect and ±100 for the full control effect; nearly all actives have a fitted effect of over 40% in size
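Recombinant human Tdp1 (E. coli-expressed, 1 nM final) preincubated with compounds 15 min at room temperature, then 5'-biotin/3'-phosphotyrosine-FITC DNA substrate (15 nM final) added for 5 min. AlphaScreen beads (10 ug/ml final) added 10 min; cleavage lowers signal.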
DT40 TDP1 CPT – growth inhibition of DT40 Tdp1-/-;hTDP1 cells with camptothecin (screen for TDP1 inhibitors). chicken DT40 Tdp1-/-;hTDP1 cells + 20 nM CPT, ATP luminescence, 48 h. Potency, µM (titrated, usually from 46.2 µM), without a hit: at the highest dose activity change, negative = growth inhibition, most hits filed as inhibitors. actives 12% (n = 420,000); note: % is set by controls: 0 for no effect and ±100 for the full control effect; nearly all actives have a fitted effect of over 55% in size
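Chicken DT40 Tdp1-/- cells stably complemented with human TDP1 were seeded at 400 cells/well in medium containing 20 nM camptothecin, exposed to pin-transferred compounds, and grown at 37 °C for at least 48 hr. Viability was read as ATP luminescence.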
ClpP mod – qHTS Assay for Activators of ClpP; ATP-dependent Clp protease proteolytic subunit (Bacillus subtilis (strain 168)), P80244; purified B. subtilis ClpP, FRET peptide cleavage, 20 min; Potency, µM (titrated, usually from 57.5 µM), for inactives: at the top dose activity change, negative = active; actives 1.9% (n = 340,000); AID 651965, 2013; active = well fitted falling curve with a large enough effect; inconclusive = small, poorly fitted or top-dose-only effect; inactive = no such curve, though single readings can be large or run the other way; note: the source files actives as falling curves though it sought activators and does not explain the sign; nearly all actives have a fitted effect of over 65% in size
Target sequence (P80244 whole entry, looked up): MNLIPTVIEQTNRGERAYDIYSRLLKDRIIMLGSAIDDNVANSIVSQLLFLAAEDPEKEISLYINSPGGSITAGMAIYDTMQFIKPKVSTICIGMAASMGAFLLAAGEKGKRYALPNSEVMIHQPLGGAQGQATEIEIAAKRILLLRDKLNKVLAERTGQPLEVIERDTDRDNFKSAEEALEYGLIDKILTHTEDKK
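ClpP 10 microg/mL final, pH 8 Tris/KCl buffer with BSA, glycerol, Tween-20; compound pinned in; FRET-FV substrate; RT 20 min; Ex320/Em430; ΔFRET vs ADEP 5.8 microM, DMSO, no enzyme.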
* marks the source's active call; other numbers are inactive results; ? = inconclusive; · = no result given; [ ] = another dose, or the depositor's remark. Unless noted, calls come from the whole dose curve; as a rule, active = well fitted curve in the direction sought with a large enough effect; inconclusive = small, poorly fitted or top-dose-only effect, or another doubt; inactive = no such curve, though single readings can be large; an effect the other way counts as inactive or inconclusive. Potency is the fitted concentration of half-maximal effect.

SMILES	TDP1 cell noCPT	TDP1 block	DT40 TDP1 CPT	ClpP mod
COc1ccccc1CNC(=O)CCC1N=C2c3ccccc3N=C(SCc3ccc(Cl)cc3)N2C1=O (stereo not drawn)	?	4%	?	?
CN(C(=O)CSc1cc(Cl)ccc1Cl)C1CCS(=O)(=O)C1 (stereo not drawn)	-10%	0%	-2%	-2%
O=C(c1ccc(Cl)cc1)N1CCCC(C(=O)N2CCN(c3ccccc3)CC2)C1 (stereo not drawn)	?	6%	-26%	-1%
c1ccc(CCCNCCCn2cnc3c(OCc4ccccc4)ncnc32)cc1	12µM*	·	10µM*	-2%
O=C(NC(Cc1ccccc1)C(=O)N1CCN(c2ccc(F)cc2)CC1)c1ccccc1 (stereo not drawn)	26µM*	·	?	-2%
CC1CN(C(=O)CCC(=O)N2CCN(c3cccc(C(F)(F)F)c3)CC2)c2ccccc2O1 (stereo not drawn)	21µM*	5%	18µM*	-4%
CCOC(=O)c1c(C)[nH]c(CCC(=O)NCc2ccc(N(C)C)cc2)c1C	18µM*	3%	?	-7%
COc1ccc(OC)c2sc(NNC(=O)C3COc4ccccc4O3)nc12 (stereo not drawn)	?	-2%	15µM*	2%
O=C(NCc1ccccc1F)c1cccc(S(=O)(=O)NCc2ccccc2)c1	?	0%	7%	1%
Cn1nc(-c2ccccc2)c(-c2nc(-c3cccc(Cl)c3)no2)c1Cl	?	2%	?	1%
COCC(=O)N1CCCC(C(=O)c2ccc(Oc3ccccc3)cc2)C1 (stereo not drawn)	8.2µM*	0%	?	·
Cc1ccc(C(=O)NCC(=O)OCC(=O)c2ccc(Br)s2)cc1	-12%	·	-1%	-2%
Cc1ccc(CNC(=O)C2CC(c3cc(C(F)(F)F)cc(C(F)(F)F)c3)=NO2)o1 (stereo not drawn)	4.6µM*	1%	3.3µM*	-2%
Nc1ccccc1Nc1cc(-c2ccccc2)nn1-c1ccccc1	21µM*	7%	23µM*	0%
Cc1ccc(S(=O)(=O)NC2(C(F)(F)F)C(=O)Nc3c2c(=O)[nH]c(=O)n3-c2ccccc2)cc1 (stereo not drawn)	-9%	2%	0%	-3%
COc1cccc2c1OCC([C@@H]1C[C@H]3CN(Cc4cccc(Cl)c4)C(=O)[C@]34CCCN14)=C2	?	0%	16µM*	·
O=C(NNc1nc(-c2ccccc2)cs1)c1ccco1	16µM*	8%	?	-4%
CCC(O)C1CCN(C(=O)c2cc(COc3ccc4ncccc4c3)on2)CC1 (stereo not drawn)	3.7µM*	0%	4.1µM*	·
COc1ccc2nc3cc([N+](=O)[O-])ccc3c(NNc3ccc([N+](=O)[O-])cc3)c2c1	9.2µM*	·	10µM*	-3%
Cc1ccc(C)c(N2C(=O)N(C)c3ccccc3S2(=O)=O)c1	?	3%	?	-1%
COc1ccc(NC(=O)N2C[C@H]3CON(C)[C@H]3C[C@H]2c2ccc(N3CCCCC3)cc2)cc1	2%	·	-7%	-3%
CC(NC(=O)COC(=O)c1cc(S(=O)(=O)N2CCOCC2)ccc1F)c1ccccc1 (stereo not drawn)	-7%	2%	11%	2%
CN(C)CCNc1ccc(Cl)cc1[N+](=O)[O-]	7%	0%	11%	1%
CCCCN1CC(N2CCN(C)CC2)CS1(=O)=O (stereo not drawn)	-4%	·	-16%	0%
CCc1nc2cccnc2n1-c1ccc(CC(=O)NCCOC)cc1	-6%	·	-3%	-12%
COc1ccc(NC2CCCN(C(=O)C3=NN(C)C(=O)CC3)C2)cc1OC (stereo not drawn)	24%	1%	-1%	0%
COc1ccc(-c2ccc(-c3nc4ccc(C)cn4c3NC3CCCCC3)cc2OC)cc1	13µM*	1%	10µM*	4%
COc1ccc(-n2nc([N+](=O)[O-])c(=NCc3ccc4c(c3)OCO4)n2O)cc1	18µM*	0%	?	-1%
